MITF TRPM1 HTS: activators of MITF-driven TRPM1 promoter activity in SK-MEL-5 cells; AID 588334; activation, % at 12.5 µM; hit rate 0.75% among 300,000; SK-MEL-5 TRPM1-promoter luciferase, 24 h; % of positive control, neutral wells = 0;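 active = mean activation of at least 80% with every replicate also reaching 80%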
Env fusion inh: inhibitors of HIV Env-mediated cell fusion | AID 651610 | HeLa-JRFL Env/CEM21 cell fusion, luciferase | hit rate 1.1% among 360,000 | inhibition, % at 12.3 µM;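 active = mean replicate inhibition score of at least 50 and every replicate individually at or above 50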
INS-1E GSIS act: GLuc luminescence reporter in INS-1E cells, primary screen for activators of glucose-dependent secretion of insulin. hit rate 0.61% among 370,000. INS-1E GLuc reporter insulin secretion, 2-3 h. activation, % at 16.6 µM. AID 743287;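 active = lowest replicate activation of at least 40%, so every replicate reaches that level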
F508del corr: CFTR F508del correction in bronchial cells; CFBE cells, YFP halide quenching; stimulated with forskolin plus potentiator P3; % fluorescence drop versus neutral controls; activity (quench increase), % at 7.58 µM; hit rate 0.36% among 350,000;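 active = mean added fluorescence quench of at least 8% versus neutral control, with both replicates also reaching 8%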;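 also: cells transiently co-express mutant CFTR-F508del with the halide-sensitive YFP; corrector assay measuring rescue of mutant channel to the surface after 24 h compound exposure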
Wnt act: activates Wnt/beta-catenin signaling in a reporter cell assay; activator, plate reader; activation, % at 9.35 µM; hit rate 1.2% among 300,000; AID 743398; in the data active = activation above about 30%, passing the limit was not always enough
Each line names hits and unclear results; the compound was inactive in the other large screens; ! = repeats disagree; [ ] = another dose, or the depositor's remark. Only some compounds are listed: those with a hit (about 2.7% of all), similar ones and a draw of the others.

CC(C)NC(=O)N(C)C[C@@H]1Oc2c(NC(=O)CCCCCC(=O)Nc3ccccc3N)cccc2C(=O)N([C@@H](C)CO)C[C@H]1C	none (no result: MITF TRPM1 HTS, Env fusion inh, Wnt act)
COc1ccc2[nH]c3c(c2c1)CCNC3=O	Env fusion inh inconclusive
Cc1cccc(/C(N)=N/OC(=O)c2cccnc2)c1	Wnt act 32.7 (no result: F508del corr)
COc1ccc(C(=O)COC(=O)C2CC3CCCC(C2)C3=O)cc1Br (stereo not drawn)	INS-1E GSIS act 58
N#CC1=C(N)OC2=C(CCc3ccccc32)C1c1ccccc1Cl (stereo not drawn)	F508del corr 10 (no result: Env fusion inh)
O=C1CCCn2cc(nn2)COC[C@@H](Cc2ccccc2)N1	none (no result: MITF TRPM1 HTS, F508del corr, Wnt act)
O=C(COc1ccc(-c2nnc(N3CCCCC3)c3ccccc23)cc1)N1CCCCC1	none (no result: Env fusion inh, INS-1E GSIS act, F508del corr, Wnt act)
COC(=O)C[C@@H]1CC[C@@H]2[C@H](COc3ccc(NC(=O)Nc4ccc(C)cc4)cc3C(=O)N2C)O1	none (no result: MITF TRPM1 HTS, Wnt act)
C[C@@H]1CCCCO[C@@H](CN(C)Cc2ccccc2)[C@H](C)CN([C@H](C)CO)C(=O)c2cc(NC(=O)Nc3ccc(F)cc3)ccc2O1	none (no result: MITF TRPM1 HTS, Wnt act)
Cc1noc(C)c1NC(=O)N[C@@H]1C=C[C@@H](CC(=O)NCc2ccc(Cl)c(Cl)c2)O[C@@H]1CO	none (no result: MITF TRPM1 HTS, Wnt act)
NC(N)=NC(=O)c1nc(Cl)c(N2CCCCCC2)nc1N	MITF TRPM1 HTS 126, Env fusion inh 62
O=C(Nc1nc2ccc(F)cc2s1)c1ccc([N+](=O)[O-])o1	Wnt act 71 (no result: MITF TRPM1 HTS, INS-1E GSIS act)
C[C@H](CO)N1C[C@H](C)[C@@H](CN(C)C(=O)NC2CCCCC2)Oc2ccc(NS(=O)(=O)c3cn(C)cn3)cc2CC1=O	none (no result: MITF TRPM1 HTS, Wnt act)
Cc1ccc(Nc2nc(N)nc(-c3oc4ccccc4c3C)n2)cc1	none (no result: Env fusion inh, INS-1E GSIS act, F508del corr, Wnt act)
C[C@H](NC(=O)[C@H]1[C@H](CO)[C@H]2Cn3c(cccc3=O)[C@H]2N1S(C)(=O)=O)c1ccccc1	none (no result: MITF TRPM1 HTS, F508del corr, Wnt act)
Cc1cc(/C=C2/NC(=O)N(c3ccccc3)C2=O)c(C)n1-c1cccnc1	Wnt act 37
CN(C)C(=O)c1cc2c(c(-c3cccc(C4=CCCCC4)c3)n1)[C@H](CCO)N([S@@](=O)C(C)(C)C)C2	none (no result: MITF TRPM1 HTS, Env fusion inh, F508del corr, Wnt act)
COc1cccc(CNC(=O)C[C@H]2CC[C@@H]3[C@@H](COc4ccc(NC(C)=O)cc4C(=O)N3C)O2)c1	none (no result: MITF TRPM1 HTS, Wnt act)
N/C(=N\OC(=O)c1ccc(Cl)cc1Cl)c1cccnc1	Wnt act 32 (no result: F508del corr)
Oc1ccc(C[C@H]2CNC(=S)N2CC2CCCN2C[C@H](Cc2ccc(O)cc2)N2C[C@H](Cc3ccccc3)N(CC3CCCCCC3)C2=S)cc1 (stereo partly drawn)	Env fusion inh 61
N/C(=N\OC(=O)COc1cc(Cl)c(Cl)cc1Cl)c1ccncc1	none (no result: MITF TRPM1 HTS)
O=C1NCCc2c1[nH]c1ccc([N+](=O)[O-])cc21	Env fusion inh 66.5, F508del corr 11.4
O=C(Nc1ccc(S(=O)(=O)N2CCCCC2)cc1)c1ccc(CN2CCOCC2)cc1	none (no result: Env fusion inh, INS-1E GSIS act, F508del corr, Wnt act)
COc1cccc(C2=NN(C(C)=O)C(c3cccs3)C2)c1 (stereo not drawn)	none
OCCN=C1CCCc2c1[nH]c1ccc(Cl)cc21	Env fusion inh 67.3
COc1cccc(S(=O)(=O)N2CC3(CN[C@H](CO)c4[nH]c5cc(OC)ccc5c43)C2)c1	none (no result: MITF TRPM1 HTS, Wnt act)
COc1ccc2c3c([nH]c2c1)[C@H](CO)N(Cc1nccs1)CC31CCN(C(=O)C2CCOCC2)CC1	none (no result: MITF TRPM1 HTS, Env fusion inh, Wnt act)
O=C(Nc1ccc(S(=O)(=O)N2CCCC2)cc1)c1cnccn1	none
C[C@@H]1CCCCO[C@@H](CN(C)C(=O)Nc2ccc(C(F)(F)F)cc2)[C@@H](C)CN([C@H](C)CO)C(=O)c2cc(NS(=O)(=O)c3ccc(Cl)cc3)ccc2O1	none (no result: MITF TRPM1 HTS)
O=C(Nc1nccs1)c1cn(-c2ccccc2)nc1-c1ccccc1	none (no result: Env fusion inh, F508del corr)
Cn1c(=O)[nH]c(=O)c2c1nc(SCC(O)CCl)n2Cc1ccccc1 (stereo not drawn)	INS-1E GSIS act 40.9 (no result: MITF TRPM1 HTS)
COC(=O)c1sc(-c2ccc(Cl)cc2)cc1NC(=O)c1ccccc1C(=O)O	none (no result: MITF TRPM1 HTS, INS-1E GSIS act)
CCNC(=O)C[C@@H]1CC[C@H]2[C@@H](COc3ccc(NC(=O)c4cccc(C(F)(F)F)c4)cc3C(=O)N2C)O1	none (no result: MITF TRPM1 HTS, Wnt act)
CSc1ccc(C(=O)/C=C/c2ccc(N)cc2)cc1	Wnt act 67 (no result: F508del corr)
COC(=O)C1=C(C)N(Cc2ccc(C(F)(F)F)cc2)C(=NCc2ccccc2C(F)(F)F)NC1c1ccccc1 (stereo not drawn)	none (no result: MITF TRPM1 HTS)
COc1cc2c(cc1NC(=O)c1cccc(S(=O)(=O)N(C)C)c1)oc1ccccc12	Wnt act 40.6 (no result: F508del corr)
C=C1C(=O)[C@]23C[C@H]1CC[C@H]2[C@]1(C)[C@@H](OC(C)=O)CC[C@@](C)(C(=O)O)[C@H]1C[C@@H]3O	INS-1E GSIS act 84.3, F508del corr 8.6 (no result: MITF TRPM1 HTS)
COc1ccccc1S(=O)(=O)N1CC[C@@H]2[C@H](CO)Nc3ccc(-c4ccccc4)cc3[C@@H]21	none (no result: MITF TRPM1 HTS, Env fusion inh, Wnt act)
COc1cc2c(cc1OC)/C(=C/C(=O)c1ccc(OC)c([N+](=O)[O-])c1)NCC2	INS-1E GSIS act 51
C[C@H](CO)N1C[C@H](C)[C@H](CN(C)C(=O)CC2CC2)Oc2ncc(C#CC3CC3)cc2C1=O	none (no result: MITF TRPM1 HTS, Wnt act)
CC(C)NC(=O)N(C)C[C@@H]1Oc2ccc(NC(=O)C3CC3)cc2CC(=O)N([C@H](C)CO)C[C@H]1C	Env fusion inh 62.2[16.7 µM] (no result: MITF TRPM1 HTS, Wnt act)
CCCOc1ccccc1NC(=O)c1c(-c2ccccc2)noc1C	Env fusion inh 65
COc1ccc2c3c([nH]c2c1)[C@@H](CO)N(Cc1nccs1)CC31CN(C(=O)C2CCCCC2)C1	none (no result: MITF TRPM1 HTS, Env fusion inh, F508del corr, Wnt act)
CCc1ccc(N(C(=O)Cn2nnc(-c3ccccc3)n2)C(C(=O)NC2CCCCC2)c2ccccn2)cc1 (stereo not drawn)	Env fusion inh 79.7 (no result: F508del corr, Wnt act)
CCCNC(=O)Nc1ccc2c(c1)OC[C@@H](C)N(Cc1ccncc1)C[C@@H](C)[C@@H](OC)CN(C)C2=O	none (no result: MITF TRPM1 HTS, Env fusion inh, Wnt act)
COc1ccc(-c2ccc(SCC(=O)N3CCOCC3)nn2)cc1OC	INS-1E GSIS act 83.6 (no result: F508del corr, Wnt act)
Cc1ccc(NC(=O)c2cc(-c3ccccc3)nn2-c2ccccc2)cc1	none (no result: F508del corr)
CC(=O)c1sc2c(c1OC(=O)c1ccccc1)c(=O)n(-c1ccccc1)c(=S)n2-c1ccccc1	Env fusion inh 62
COc1ccc(/C=C/C(=O)O/N=C(\N)c2ccccc2)cc1OC	Wnt act 46.2 (no result: Env fusion inh)
CC12CN3CC(C)(CN(C1)C3c1ccc3c(c1)OCO3)C2=O (stereo not drawn)	none (no result: Env fusion inh, INS-1E GSIS act)
COc1ccc(-c2nc3nc(C)cc(C)n3n2)cc1	Wnt act 33 (no result: INS-1E GSIS act, F508del corr)
CCN1/C(=C/C=C/c2oc3ccc(-c4ccccc4)cc3[n+]2CC)Oc2ccc(-c3ccccc3)cc21	Env fusion inh 77
Cc1cc(C)c2c(N)c(C(=O)Nc3ccc(F)cc3)sc2n1	Wnt act 51 (no result: INS-1E GSIS act)
COc1ccccc1S(=O)(=O)N[C@H]1CC[C@H](CCNC(=O)C2CCC2)O[C@H]1CO	none (no result: MITF TRPM1 HTS, Wnt act)
COc1ccc2sc(NC(C)=O)nc2c1	Wnt act 48 (no result: INS-1E GSIS act, F508del corr)
O=C(NC(=S)NCC1CCCO1)c1ccc(Cl)cc1Cl (stereo not drawn)	INS-1E GSIS act 56.4 (no result: F508del corr, Wnt act)
O=C(Nc1cccc(C(F)(F)F)c1)N1CCC(c2nc(-c3ccc(F)cc3)no2)CC1	Env fusion inh 69 (no result: F508del corr)
O=C(CCn1ccc2cc(S(=O)(=O)N3CCCC3)ccc21)NCc1ccccc1	none
CS(=O)(=O)Nc1ccc2c(c1)[C@H]1C[C@H](CC(=O)N3CCCCC3)O[C@H](CO)[C@H]1O2	none (no result: MITF TRPM1 HTS, Env fusion inh, Wnt act)
C[C@H](CO)N1C[C@H](C)[C@H](CN(C)Cc2ccc(C(=O)Nc3ccccc3N)cc2)Oc2ccc(NC(=O)NC3CCCCC3)cc2CC1=O	none (no result: MITF TRPM1 HTS, Env fusion inh, Wnt act)

High-throughput results from PubChem BioAssay.
